Laboratory results reported in PubChem BioAssay AID1053143 (Broad Institute, 2014).
Screen size: about 3,400 compounds; about 120 (3.5%) were called active. No rule for the calls is given here. Not all results are given here. A call without a number means that no potency is given here. Potency and affinity values are given separately.

Experiment: viability loss in HepG2 hepatoma cells – cell-based, ATP luminescence, cherry-pick, activator set 2, cytotoxicity control, dose response (AID 1053143)
Details: CellTiter-Glo ATP luminescence, 72 h; series mostly up to 26 µM

SMILES | activity change, negative = cytotoxicity
CCCC(=O)Nc1ccc(C#Cc2ccccc2)cc1 | inactive
O=C(NC(=O)c1ccccc1)Nc1ccccc1 | inactive
Cc1ccc(NC(=O)c2ccc(OC(=O)c3cc4ccccc4o3)cc2)cc1 | inactive
CCOC(=O)C1=C(C)NC(=O)C(C(N)=O)C1c1ccccc1 (stereo not given) | inactive
O=C(NC1CC1)C1Nc2ccc(OC(F)(F)F)cc2C2C=CCC12 (stereo not given) | inactive
O=C(Nc1ccc2c(c1)nc1n2CCOC1)c1ccccc1 | inactive
COc1cccc(NC(=O)c2cccc(Cl)c2)c1 | inactive
O=C(Nc1nc2ccccc2[nH]1)c1cccc(Cl)c1 | inactive
COc1ccc2cc3cc(C(=O)N4CCCCC4C)oc3nc2c1 (stereo not given) | inactive
Cc1nn(Cc2ccccc2)c(Cl)c1C(=O)NCCc1ccccc1 | inactive
CCCn1cnc2cc(NC(=O)c3cccs3)ccc21 | inactive
COc1cccc2oc3cc(C#Cc4ccccn4)ccc3c(=O)c12 | inactive
O=c1c2ccccc2oc2cc(C#Cc3ccccn3)ccc12 | inactive
O=[N+]([O-])c1cc(Cl)ccc1-c1nc(-c2ccccc2)no1 | inactive
Fc1ccc(-c2cn3cc(C(F)(F)F)cc(Cl)c3n2)cc1 | inactive
O=C(CCCCn1c(=O)[nH]c2ccsc2c1=O)NCCc1ccccc1 | inactive
C[C@@H]1ON(C)[C@H]2C[C@H]3c4cc(-c5cc6ccccc6o5)ccc4CCN3C[C@@H]12 | inactive
COc1cccc(/C=N/NC(=O)c2ccoc2C)c1 | inactive

SMILES | activity change, negative = cytotoxicity
O=C(NN=Cc1ccc2c(c1)OCO2)c1ccccc1 | inactive
Cc1occc1C(=O)N/N=C/c1ccc(OCc2ccccc2)cc1 | inactive
O=C(N/N=C/c1ccc2c(c1)OCO2)c1ccc(Br)o1 | inactive
O=C(CSc1nnc(-c2ccncc2)o1)Nc1cc(F)ccc1F | inactive
CN(C)c1ccc(-c2ccccc2)nn1 | inactive
CCC(=O)NC1=C(Nc2ccc(N)cc2)C(=O)c2ccccc2C1=O | inactive
CCc1ccc(NCc2nc3ccccc3c(=O)[nH]2)cc1 | inactive
COCC(=O)OCc1cc2cccc(C)c2[nH]c1=O | inactive
Cc1ccc(N2CC(C(=O)Nc3ccc4c(c3)OCCO4)CC2=O)cc1 (stereo not given) | inactive
Cc1cc(C(=O)NC2CCCCCCC2)ccc1[N+](=O)[O-] | inactive
O=C(CN1CCOCC1)Nc1ccc(C2CCCCC2)cc1 | inactive
COc1ccc(/C=C/C(=O)c2ccccc2)c(OC)c1 | inactive
COc1ccc2nc(-c3ccccc3)[nH]c2c1 | inactive
O=C(NC1=NCCS1)c1ccc(OCC2CCCO2)cc1 (stereo not given) | inactive
Cc1ccc(NC(=O)c2ccc(OCC3CCCO3)cc2)cc1Cl (stereo not given) | inactive
Cc1ccnc(NC(=O)c2ccc(S(=O)(=O)N3CCC(C)CC3)cc2)c1 | inactive
Cc1cc(NC(=O)c2ccc3nccnc3c2)ccc1Br | inactive
